# Key:
# Experiment in all cases: PBM binding z-score (relative to random genomic background probes); higher = stronger binding; sequences stand for … in GC…GCGATTGACAGCGTAGAATGAAGG
# [1] = system: FXR:RXRa (NR concentration 270 nM, RXRa partner concentration 90 nM)
# Method in brief: (§1)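 Each nuclear receptor dimer, without ligand, was incubated for 1 h on custom Agilent 4×180K protein-binding microarrays. Binding was detected with antibodies against each partner (one per run), and scanned fluorescence was regression-normalized. The binding z-scores are referenced to random human genomic background probes.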
# [2] = system: LXRa:RXRa (NR concentration 270 nM, RXRa partner concentration 90 nM)
# Method in brief: as §1
# [3] = system: LXRa homodimer (NR concentration 270 nM)
# Method in brief: as §1
# [4] = system: LXRb:RXRa (NR concentration 270 nM, RXRa partner concentration 90 nM)
# Method in brief: as §1
# [5] = system: LXRb homodimer (NR concentration 270 nM)
# Method in brief: as §1
# [6] = system: PPARa:RXRa (NR concentration 270 nM, RXRa partner concentration 90 nM)
# Method in brief: as §1
# [7] = system: PPARg:RXRa (NR concentration 180 nM, RXRa partner concentration 90 nM)
# Method in brief: as §1
# [8] = system: PPARg:RXRa 270nM:90nM, anti-RXR (NR concentration 270 nM, RXRa partner concentration 90 nM)
# Method in brief: as §1
# [9] = system: PPARg:RXRa 30nM:10nM, anti-RXR (NR concentration 30 nM, RXRa partner concentration 10 nM)
# Method in brief: as §1
# [10] = system: PPARg:RXRa 90nM:30nM, anti-RXR (NR concentration 90 nM, RXRa partner concentration 30 nM)
# Method in brief: as §1
Sequence,PBM binding z-score [1],PBM binding z-score [2],PBM binding z-score [3],PBM binding z-score [4],PBM binding z-score [5],PBM binding z-score [6],PBM binding z-score [7],PBM binding z-score [8],PBM binding z-score [9],PBM binding z-score [10]
AGAATGAGGTTATTACGATCAGGGAATTGCGGTC,2.01,1.7,0.373,1.49,0.0914,2.66,1.55,1.88,0.584,1.11
AATACAGGGTCACTAGGCCAGAGCAGGTACGAAT,5.98,5.08,0.784,3.77,0.86,5.66,7.53,6.45,3.36,5.53
CCTTACGGGTCACTGAGAGGTTATAGCATTTGGA,5.67,4.71,0.946,3.9,-0.26,5.58,4.88,4.87,1.69,3.68
CCAGACAGGTGAAAGGTTACTCAGTCTGGTACGC,2.37,2.59,0.167,2.26,-0.0595,4.67,7.6,7.17,5.84,7.77
ATCTTTAGGTAAGACTCAGTTCAGTGAAGAACGC,0.459,0.502,0.392,0.259,0.931,0.478,0.122,0.267,0.146,0.0526
TCTTGTAGATCAACAGGAGGTTAAGAATGATCGA,0.541,0.729,0.072,0.703,-0.4,1.41,0.296,1.52,2.59,2.06
ACTTGCGGGTCAACGAGGTTATAGCACGCGTATA,6.24,4.45,0.548,4.2,0.327,5.46,5.47,5.43,2.04,4.42
CCTAGTTTGTCAGGAGGTCACACACCGGATATGA,3.37,3.76,3,3.64,1.48,4.17,2.45,3.15,1.26,2.39
TCGAGTAGGTTAGTCGGGGCACTCAGCCAACATA,0.251,0.253,-0.0703,0.402,-1.06,0.681,0.103,0.749,0.995,0.753
TCTTGTAGATCAACAGGAGGATAAGAAAGATCGA,0.307,0.0206,-0.000187,0.226,-0.349,0.337,0.379,0.997,2.56,1.61
TCAGAAAGGTGAAGGTAACTCAGGTACGCAGTCG,1.82,2.61,0.105,1.67,-0.156,2.97,1.75,3.44,4.63,4.04
TCATAAAGGTAATACAGGTGAAAGTCGGCATCTA,1.53,2.4,0.378,1.49,0.311,2.48,1.23,3,4.29,3.61
CCGACAGGGGCAAGGTTACCATAACGCACAGCCA,0.485,0.975,-0.0477,0.737,-0.848,1.49,1.32,0.765,0.0629,0.378
TCATATAGGTAAAAGGCGAAAGTCGGTGTGGTAA,0.336,0.537,0.094,0.746,-0.359,2.66,4.65,6.15,6.72,7.04
TCTTGTAGATCAACAGGAGGTTTAGAAAGATCGA,-0.117,-0.19,-0.342,0.0269,-0.559,0.152,-0.195,0.953,2.59,1.93
GCATATAGGAAATACAAGGTGAAAGTCCGATTGT,-0.0334,-0.148,-0.095,0.0762,-0.434,0.727,0.752,0.734,-0.0341,0.81
TAGAGTAGGTTACCAATGGGGCATTCAGCTTTCT,0.195,1.62,0.13,1.22,1.02,1.68,1.3,1.96,1.16,1.72
ACTCGGAGGAAAAAGGTCAGAGCTACGCCAGTGA,2.49,3,0.501,2.45,-0.26,3.73,2.6,3.2,1.2,2.74
ATCTCTAGGTAAGACTCAGTTCAATGAAGAACGC,0.961,1.03,1.15,1.04,1.18,0.681,0.379,0.658,0.44,0.504
CTCGAAAGGTCGGTTGAGGTGAGCATACGGATAA,2.86,1.78,-0.014,1.37,-0.173,2.74,0.697,1.33,0.406,0.609
TCTGCTACGTCAACGATGGTCAGCTAATCTGCTA,-0.231,-0.136,-0.622,-0.384,-0.541,-0.191,0.00276,0.525,1.6,1.1
GGAACGAGGGCAAAGTTGGTAGCATCTGTCGACG,1.06,0.577,-0.241,0.306,-0.429,3.14,5,5.51,4.45,5.44
ACTAGTTGGTCAGCTGCGGTCACACACAATTCGG,0.216,0.737,1.43,0.671,0.37,0.527,0.606,0.528,-0.0871,0.128

# Source: the supplement of paper PMC6555819
